Most compounds without a hit are left out; they make up all but 19% or so of the library.
HT1080 IDH1KD tx = toxicity to HT-1080 IDH1 knockdown cells (counter line) | HT-1080 IDH1 knockdown viability, ATP luminescence, 48 h | Potency, µM (series often up to 46.1 µM), actives largely listed as cytotoxic | 360,000 compounds, 2% hits | AID 686971
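Assay cells: HT-1080 with IDH1 knockdown, 750 per well, RPMI/5% FBS. Exposure: 48 h at 37 °C following 2 h pre-incubation. Read: CellTiter-Glo luminescence; fitted concentration-response, curve class assigned.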
IL-1B inflam inh = inhibitors of inflammasome signaling (IL-1 beta secretion); AID 743279; THP-1 LPS/ATP IL-1B secretion, AlphaLISA, 16 h; hits give low values; 360,000 compounds, 4.7% hits; activity change, % at 57.5 µM; in the data active = activity change below about -50%; inconclusive = mostly about -30% to -49%
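Secreted IL-1B measured by AlphaLISA bead assay after 16 h compound exposure of THP-1 cells; compounds (final up to 57.5 uM) added 1 h before LPS (250 ng/mL) and ATP (1.25 mM) stimulation; lower signal means less secretion.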
ELG1 DNA repair = inhibitors of ELG1-dependent DNA repair in HEK293T cells; Potency, µM (top dose mostly 46.1 µM), most hits filed as inhibitors; HEK293T ELG1-luciferase reporter, luminescence, 16 h; DNA damage induced by 5-fluorouridine; 330,000 compounds, 2.3% hits; also: nearly all actives have a fitted effect of over 55% in size
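Luminescence from the luciferase reporter, measured 30 min after ONE-Glo reagent at room temperature, was the read-out. Beforehand, 2,000 cells per well were exposed for 16 hr at 37 °C to 5-fluorouridine together with compound or vehicle.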
DT40 TDP1 no CPT = qHTS for Inhibitors of human tyrosyl-DNA phosphodiesterase 1 (TDP1): qHTS in cells in absence of CPT; DT40 Tdp1-/- hTDP1 cells, no CPT, ATP luminescence, 48 h; Potency, µM (doses to about 46.2 µM), hits mostly inhibitors; 420,000 compounds, 15% hits; also: nearly all actives have a fitted effect of over 55% in size
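DT40 Tdp1-/-;hTDP1 cells, no CPT (DMSO vehicle only), 400 cells/well; compounds pin-transferred; ≥48 hr, 37 °C; CellTiter-Glo 30 min RT dark, luminescence read.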
TDP1 cell CPT = growth inhibition of DT40 Tdp1-/-;hTDP1 cells with camptothecin (screen for TDP1 inhibitors); chicken DT40 Tdp1-/-;hTDP1 cells + 20 nM CPT, ATP luminescence, 48 h; Potency, µM (top dose mostly 46.2 µM), usual class: inhibitors; 420,000 compounds, 12% hits; also: nearly all actives have a fitted effect of over 55% in size
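Chicken DT40 Tdp1-/- cells stably complemented with human TDP1 were seeded at 400 cells/well in medium containing 20 nM camptothecin, exposed to pin-transferred compounds, and grown at 37 °C for at least 48 hr. Viability was read as ATP luminescence.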
HT1080NT lethal = kills 2HG-producing HT-1080-NT fibrosarcoma cells; HT-1080-NT fibrosarcoma viability, CellTiter-Glo ATP luminescence, 48 h; 360,000 compounds, 1.6% hits; AID 686970; Potency, µM (highest dose often 46.1 µM), usual class: cytotoxic;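 also: NT is the 2HG producing partner of a matched IDH1 knockdown line; nearly all actives have a fitted effect of over 55% in size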
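Viability of the 2HG-overproducing fibrosarcoma line after 48 hours of compound exposure at 37 degrees C was determined by luminescence with CellTiter-Glo, and concentration-effect curves were then fitted and categorized.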
Hits are given with their value; - = inactive; ? = inconclusive; . = no result shown. Unless noted, calls follow the shape of the dose curve; as a rule, active = well fitted curve in the direction sought with a large enough effect; inconclusive = small, poorly fitted or top-dose-only effect, or another doubt; inactive = no such curve, though single readings can be large; an effect the other way counts as inactive or inconclusive.

SMILES | HT1080 IDH1KD tx | IL-1B inflam inh | ELG1 DNA repair | DT40 TDP1 no CPT | TDP1 cell CPT | HT1080NT lethal
ON=Cc1ccnc2ccccc12 | - | - | . | ? | - | -
COc1ccccc1CNC(=O)C(Cc1c[nH]c2ccccc12)NC(=O)OCc1ccccc1 (centres undefined) | - | - | ? | 18µM | ? | -
COc1cccc(N2CCN(CC(=O)Nc3ccccc3C(=O)NCCc3ccccc3)CC2)c1 | - | ? | ? | 18.4µM | 20.6µM | -
Cc1cccc(/C=N/n2c(-c3cc(-c4ccccc4)n[nH]3)n[nH]c2=S)c1 | - | - | ? | ? | 16.4µM | -
COc1ccc(-c2cc(C(=O)N(C)CC(=O)Nc3ccccc3C(F)(F)F)c3ccccc3n2)cc1OC | - | - | . | 4.1µM | 21µM | ?
CCn1c(-c2ccccc2)c(C(=O)CCl)c2ccccc21 | 21µM | -108 | - | 2.6µM | 3.7µM | ?
Cc1ccccc1-c1nc2c3c(-c4ccccc4)c(-c4ccccc4)oc3ncn2n1 | . | . | . | - | - | .
O=C(CCc1nnc2ccc(N3CCC4(CC3)OCCO4)nn12)NCc1ccc(F)cc1 | - | - | - | - | - | -
O=C(Nc1ccccc1N1CCCC1)c1ccc([N+](=O)[O-])o1 | ? | -93 | ? | ? | 23µM | ?
CCN(CC)S(=O)(=O)c1ccc(N2CCOCC2)c(NC(=O)c2sccc2C)c1 | - | ? | 18.3µM | 18.4µM | ? | -
Cc1ccc(OCc2nnc(SCC(=O)O)n2-c2ccccc2)cc1 | - | - | . | - | - | -
COC(=O)c1ccc(C(=O)NC(=S)Nc2ccc3nc(SC)sc3c2)cc1 | - | - | - | ? | - | -
CC1CCCCC1NC(=O)Cn1c(=O)oc2cc(S(=O)(=O)N3CCCC3)ccc21 (centres undefined) | - | - | - | ? | ? | -
Cc1ccc(Cl)cc1NC(=O)c1ccc(-c2nc(CSc3ccccc3)c(C)o2)cc1 | . | . | . | 6.5µM | 9.2µM | .
COc1ccc(CCNC(=O)c2ccc(COc3ccccc3OC)o2)cc1 | - | - | - | 11.6µM | - | -
CN(C)C(CNC(=O)c1cccc(S(=O)(=O)N2CCN(c3ccc(F)cc3)CC2)c1)c1ccccc1 (centres undefined) | 15µM | -74 | . | 9.2µM | 15µM | ?
CCn1cc([N+](=O)[O-])c(C(=O)N2N=C(c3ccc4ccccc4c3)CC2c2cc(Br)ccc2O)n1 (centres undefined) | ? | ? | ? | 6.51µM | ? | 20.6µM
CC(C)n1c(O)c(N=NC(=O)C2COc3ccccc3O2)c2ccccc21 (centres undefined) | ? | -89 | ? | ? | ? | -
Cc1nc2c(-c3ccc(Cl)cc3)cnn2c(N)c1-c1ccc(F)cc1 | - | ? | ? | ? | ? | -
COc1ccccc1N1CCN(c2nc(C)nc3c2oc2ccccc23)CC1 | 1.3µM | - | ? | 2.8µM | 3.2µM | 1.1µM
Cc1ccc2cc3cc(C(=O)N(CC(=O)NC4CCCC4)c4cccc(C)c4C)sc3nc2c1 | - | - | ? | 18µM | 23µM | -
Cc1ccc(C)c(OCC(O)CN2CCCCC2C)c1 (centres undefined) | - | - | - | ? | - | -
C/C(=N/Nc1nc(-c2ccccc2F)nc2ccccc12)c1ccccc1O | - | - | ? | 9.2µM | 7.3µM | ?
CN(C)c1ccc(C(CNC(=O)c2c(F)cccc2Cl)N2CCOCC2)cc1 (centres undefined) | . | . | . | - | - | .
O=C(COc1ccc2c3c(c(=O)oc2c1)CCCC3)NCc1cccnc1 | - | ? | - | - | - | -
CC(C)n1nnnc1C1c2ccccc2C(=O)N1C1CC1 (centres undefined) | - | - | . | - | - | -
COCCCn1cc(C(=O)c2cc(OC)ccc2OCC(=O)Nc2cc(C)on2)cc(C#N)c1=O | - | - | - | - | - | -
CCCOc1ccc(N2C(=O)CC(N(CCc3ccccc3)C(=O)c3ccccc3)C2=O)cc1 (centres undefined) | - | - | ? | - | - | -
CC/C(=N/NC(=O)c1ccc2c(c1)OCO2)c1ccccc1O | 23µM | - | . | 3.7µM | 6.5µM | -
CCOc1ccc(CC(=O)N2CCN=C2SCc2ccc([N+](=O)[O-])cc2)cc1 | - | -96.5 | - | 29.1µM | ? | -

Source: PubChem (National Center for Advancing Translational Sciences (NCATS))
